Measured values from PubChem BioAssay.
Active and inactive are the calls of the source.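 The calls were made as follows, unless noted: active = fluorescence slope after compound addition differing from the mean of all screened samples at 99.7% confidence, in either direction; inactive = the rest.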

Columns and labels:
[1] = inhibitors of TNFa-induced NFkB p65 translocation, primary screen, imaging, HUVEC, MLSMR starter and 10KST1 sets (AID 438;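 active = inhibition above 20% together with a positive visual image hit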;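 also: compound added about 3h40 before a 20 min TNFalpha stimulation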;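 as to inhibition: signal is the nuclear over cytoplasmic p65 intensity ratio per well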); details: HUVEC TNFa-induced p65 nuclear translocation; cell count: measured here: nuclei count (cytotoxicity indicator), at 2.08 µM; inhibition: at 2 µM, stronger effect = higher value, 0% TNFa-plus-vehicle, 100% no-TNFa wells
[2] = inhibitors of mutant huntingtin aggregation, primary screen, imaging, exon1htt(103Q)mCFP cells, high-content imaging (AID 483;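 active = visual image review flags a hit and inhibition of aggregation exceeds 20%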;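 also: compound exposure lasted 3 days before fixation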;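 as to nuclei count: percent of the per-plate median nuclei count of sample wells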); details: exon1htt(103Q)mCFP cell line, aggregate imaging, at 2 µM; inhibition of aggregation: stronger effect = higher value; nuclei count: measured here: cell count, toxicity
[3] = inhibitors of E-selectin induction by TNFa, primary screen, imaging, HUVEC, immunofluorescence, MLSMR starter and 10KST1 sets (AID 487;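 active = visually confirmed hit in the image check and inhibition above 20%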;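 as to inhibition: signal is fraction of cell area covered by stained E-selectin grains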;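 as to nuclei count: 100% = median nuclei count of all wells on the same plate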); details: HUVEC TNFalpha-induced E-selectin immunofluorescence imaging, at 2 µM; inhibition: stronger effect = higher value; nuclei count: measured here: cell number, toxicity
[4] = biological target: Voltage-gated potassium channel subunit beta-2 (Rattus norvegicus) (UniProt P62483); assay: KvBeta enzyme negative modulators, primary screen, biochemical, NADPH fluorescence (AID 622;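 active = fluorescence slope higher than the sample average by over 3 SD, cut at about -0.22 in these data, passing the limit was not always enough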;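 also: slope of raw intensity against log time taken from 70 to 1610 s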); details: recombinant KvBeta, 4-cyanobenzaldehyde reduction, at 10 µM, stronger effect = higher value
[5] = biological target: Voltage-gated potassium channel subunit beta-2 (Rattus norvegicus) (UniProt P62483); assay: KvBeta positive modulators, primary screen, biochemical, NADPH fluorescence (AID 623;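 active = NADPH fluorescence slope more negative than the mean of all samples by about 3 SD, 99.7% confidence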;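 also: fluorescence intensity change per second fitted from 20 to 320 s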); details: Recombinant KvBeta, NADPH fluorescence decrease slope, 10 min; at 10 µM; stronger effect = lower value
[6] = biological target: Alpha-2C adrenergic receptor (Homo sapiens) (UniProt P18825); assay: modulators of alpha2C/GIRK thallium flux, primary screen, cell-based, HEK293 alpha2C/GIRK1/2 (AID 624); details: thallium flux BTC fluorescence, at 10 µM, actives lie on both sides;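 also: slope of fluorescence ratio to pre-addition baseline per second over 15 to 24 s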
[7] = inhibitors of Sendai virus-induced IRF3 signaling, primary screen, TLR/RLR signaling modifier project, cell-based, Sendai virus stimulus, luciferase, 10K MLSCN set (AID 602276;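 active = inhibition at or above 50% at 10 µM; inactive = inhibition below 50%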;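 also: firefly luciferase from ISG56 promoter only with Renilla not read in this screen; 0% = Sendai virus plus DMSO and 100% = medium plus DMSO without virus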); details: HEK293 RL24 IRF3 luciferase reporter, at 10 µM, stronger effect = higher value
[8] = inhibitors of poly I:C-induced TLR3 signaling, primary screen, cell-based, poly I:C stimulus, luciferase, 10K MLSCN set (AID 602277;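 active = inhibition of the reporter signal at or above 50%; inactive = inhibition below 50%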); details: HEK293-TLR3 RL24 IRF3 luciferase reporter, at 10 µM, stronger effect = higher value

Sequence of Voltage-gated potassium channel subunit beta-2 (Rattus norvegicus) (P62483 whole entry, looked up): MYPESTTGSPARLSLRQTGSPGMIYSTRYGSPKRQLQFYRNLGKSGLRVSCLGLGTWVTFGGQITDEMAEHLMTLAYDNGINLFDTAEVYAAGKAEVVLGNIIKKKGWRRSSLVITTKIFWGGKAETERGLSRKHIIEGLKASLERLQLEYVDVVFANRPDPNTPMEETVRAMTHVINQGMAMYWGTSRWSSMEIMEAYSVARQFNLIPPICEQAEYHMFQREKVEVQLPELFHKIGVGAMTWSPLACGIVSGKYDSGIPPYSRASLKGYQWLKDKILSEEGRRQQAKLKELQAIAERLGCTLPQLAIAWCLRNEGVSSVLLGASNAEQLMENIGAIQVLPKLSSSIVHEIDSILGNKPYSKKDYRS
Sequence of Alpha-2C adrenergic receptor (Homo sapiens) (P18825 whole entry, looked up): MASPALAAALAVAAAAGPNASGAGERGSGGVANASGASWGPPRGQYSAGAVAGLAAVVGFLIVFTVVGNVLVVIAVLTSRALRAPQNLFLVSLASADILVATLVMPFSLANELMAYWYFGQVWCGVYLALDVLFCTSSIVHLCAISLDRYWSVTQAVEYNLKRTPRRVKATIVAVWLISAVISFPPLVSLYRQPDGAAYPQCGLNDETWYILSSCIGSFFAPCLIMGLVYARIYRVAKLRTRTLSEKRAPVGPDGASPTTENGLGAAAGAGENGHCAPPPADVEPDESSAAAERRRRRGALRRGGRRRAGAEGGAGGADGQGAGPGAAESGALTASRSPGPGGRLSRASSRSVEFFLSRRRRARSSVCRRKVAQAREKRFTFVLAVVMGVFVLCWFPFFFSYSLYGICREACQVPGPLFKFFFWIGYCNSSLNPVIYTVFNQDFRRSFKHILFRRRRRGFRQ

| SMILES | cell count [1] | inhibition [1] | inhibition of aggregation [2] | nuclei count [2] | inhibition [3] | nuclei count [3] | fluorescence slope [4] | NADPH fluorescence slope [5] | slope [6] | inhibition [7] | inhibition [8] |
| --- | --- | --- | --- | --- | --- | --- | --- | --- | --- | --- | --- |
| Cn1c(=O)[nH]c(=O)c2c1nc(Br)n2Cc1ccccc1F | 668 | 8.8% (inactive) | 19.4% (inactive) | 68.3% | 4.9% (inactive) | 106% | -0.467 (inactive) | -3.7e-05 (inactive) | 0.00509 (inactive) | 9.21% (inactive) | 12.8% (inactive) |
| CCn1c(=O)cc(OCC(=O)Nc2nc(C)cs2)c2ccccc21 | 809 | -1.7% (inactive) | -24.7% (inactive) | 90.4% | -54.6% (inactive) | 125% | -0.525 (inactive) | -3.4e-05 (inactive) | 0.00615 (inactive) | 7.74% (inactive) | 32.8% (inactive) |
| COc1ccc(-n2c(SCC#N)nc3ccccc3c2=O)cc1 | 314 | -4.7% (inactive) | -15.4% (inactive) | 105% | -11% (inactive) | 118% | -0.491 (inactive) | 7e-05 (inactive) | 0.00655 (inactive) | -8.69% (inactive) | -76.1% (inactive) |
| COc1ccc(/C=N/n2cc(-c3ccc(OC)cc3)nc2N)cc1 | 351 | 10.9% (inactive) | 2.2% (inactive) | 107% | 6.3% (inactive) | 117% | -0.246 (inactive) | 1.1e-05 (inactive) | 0.00586 (inactive) | 8.24% (inactive) | 2.92% (inactive) |
| COc1nc(C)ccc1-c1noc(-c2ccncc2)n1 | 255 | 7% (inactive) | -7.3% (inactive) | 36.4% | -40% (inactive) | 130% | -0.468 (inactive) | -1.8e-06 (inactive) | 0.00545 (inactive) | -26% (inactive) | -82.9% (inactive) |
| C/C=C/CSc1nc2c(c(=O)[nH]c(=O)n2C)n1Cc1ccc(C)cc1 | 693 | -6.9% (inactive) | -5% (inactive) | 116% | -43.7% (inactive) | 112% | -0.542 (inactive) | -3.9e-05 (inactive) | 0.0074 (inactive) | -3.97% (inactive) | 18.2% (inactive) |
| COc1ccc(-c2noc(-c3ccccc3C(=O)Nc3cccnc3)n2)cc1OC | 395 | -5.7% (inactive) | -13.9% (inactive) | 103% | -57.8% (inactive) | 115% | -0.458 (inactive) | -3.1e-05 (inactive) | 0.00579 (inactive) | 1.54% (inactive) | 0.376% (inactive) |
| CCc1nnc(NC(=O)c2cc3c(s2)CCCCC3)s1 | 662 | 4.4% (inactive) | 4.1% (inactive) | 131% | -89.1% (inactive) | 108% | -0.406 (inactive) | -0.000125 (inactive) | 0.00621 (inactive) | -50.8% (inactive) | -103% (inactive) |
| COc1ccccc1CN1CC(C(=O)NCc2cccnc2)CC1=O (centres undefined) | 536 | -8% (inactive) | 4.9% (inactive) | 91.5% | -0.1% (inactive) | 113% | -0.502 (inactive) | -2.4e-05 (inactive) | 0.00742 (inactive) | 7.79% (inactive) | 29.2% (inactive) |
| Cc1c(NC(=O)C2(c3ccccc3)CCOCC2)c(=O)n(-c2ccccc2)n1C | 552 | 11.5% (inactive) | 9.2% (inactive) | 90.5% | 25.9% (inactive) | 130% | -0.435 (inactive) | 2.3e-05 (inactive) | 0.00624 (inactive) | 0.891% (inactive) | 9.22% (inactive) |
| COc1ccc(NC(=O)CSc2nc3c(c(=O)n2-c2ccc(F)cc2)SCC3)cc1 | 596 | -5.8% (inactive) | 20% (inactive) | 53.8% | -11.9% (inactive) | 91.5% | -0.541 (inactive) | -1.7e-05 (inactive) | 0.00814 (inactive) | 17.1% (inactive) | 26.3% (inactive) |
| Cc1nn(-c2ccc(Cl)cc2)c2sc(C(=O)N3CCN(c4ccccn4)CC3)cc12 | 571 | -3.6% (inactive) | 1.7% (inactive) | 95.6% | 42.5% (inactive) | 108% | -0.612 (inactive) | -2.4e-05 (inactive) | 0.011 (active) | 9.58% (inactive) | -7.18% (inactive) |
| O=C(CSc1ccc2nnc(-c3ccccc3)n2n1)N1CCN(c2ccccc2)CC1 | 616 | 0.3% (inactive) | 9.9% (inactive) | 110% | -34.8% (inactive) | 111% | -0.592 (inactive) | -3.7e-05 (inactive) | 0.00674 (inactive) | -9.77% (inactive) | 3.8% (inactive) |
| CC(CN(C)Cc1ccccc1)OC(=O)c1ccc2c(c1)OCCO2 (centres undefined) | 596 | 0% (inactive) | -0.4% (inactive) | 126% | -40.2% (inactive) | 109% | -0.48 (inactive) | -5.1e-05 (inactive) | 0.00539 (inactive) | 8.96% (inactive) | 8.88% (inactive) |
